Screens from PubChem.
RECQ1 inh: qHTS Assay for Inhibitors of RecQ-Like Dna Helicase 1 (RECQ1). ATP-dependent DNA helicase Q1 (Homo sapiens), P46063. Potency, µM (highest dose often 57.3 µM), inactives show at the highest dose activity, negative = inhibition, actives largely listed as inhibitors. RECQ1 DNA unwinding, red fluorescence kinetic read. AID 2549, 2010. 240,000 compounds, 0.54% hits;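 also: plate controls were vehicle for no effect and no enzyme for full effect; nearly all actives have a fitted effect of over 30% in size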
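RECQ1T1 50 nM; forked duplex (20 bp + 30-nt ss tails) 200 nM, ATP 2 mM final; pH 8.0, 2 mM MgCl2, 2.5 ug/ml poly(dI-dC); 15 min compound preincubation; discontinuous kinetic read over 2 h at RT.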
RGS12 GoLoco inh: qHTS Assay for Inhibitors of RGS12 GoLoco Motif Activity (Red Fluorophore); Guanine nucleotide-binding protein G(i) subunit alpha-1 (Homo sapiens), P63096; Gai1:RGS12 GoLoco peptide FP, rhodamine, 10 min; Potency, µM (titrated, usually from 61.6 µM), without a hit: top-dose activity, negative = inhibition, most hits filed as inhibitors; 230,000 compounds, 0.44% hits; active = well fitted inhibition curve with a large enough effect, not every such curve was filed as active; inactive = no such curve, though single readings can be large or run the other way; also: nearly all actives have a fitted effect of over 30% in size
Target sequence (P63096 whole entry, looked up): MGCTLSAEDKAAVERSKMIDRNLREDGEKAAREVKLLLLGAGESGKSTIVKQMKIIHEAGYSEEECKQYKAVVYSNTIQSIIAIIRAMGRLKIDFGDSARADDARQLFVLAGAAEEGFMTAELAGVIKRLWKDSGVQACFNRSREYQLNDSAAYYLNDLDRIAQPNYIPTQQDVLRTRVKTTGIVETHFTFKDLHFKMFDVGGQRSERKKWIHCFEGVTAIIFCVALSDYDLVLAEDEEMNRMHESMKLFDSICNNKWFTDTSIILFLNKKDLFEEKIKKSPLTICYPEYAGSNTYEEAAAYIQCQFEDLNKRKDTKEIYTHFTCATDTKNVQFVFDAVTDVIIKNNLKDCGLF
BLM helicase inh: qHTS Assay for Inhibitors of Bloom's syndrome helicase (BLM) | recombinant BLM DNA unwinding, fluorescence dequenching | Potency, µM (top dose mostly 56.1 µM), inactives show at the top dose activity change, negative = inhibition, most hits filed as inhibitors | 350,000 compounds, 0.2% hits | AID 2528, 2010;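 also: plate controls were vehicle for no effect and no enzyme for full effect; nearly all actives have a fitted effect of over 35% in size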
APE1 inh: qHTS Assay for Inhibitors of the Human Apurinic/apyrimidinic Endonuclease 1 (APE1); Potency, µM (series often up to 65.8 µM), without a hit: top-dose activity change, negative = inhibition, usual class: inhibitors; 350,000 compounds, 0.35% hits; DNA repair nuclease/redox regulator APEX1 (Homo sapiens), P27695; recombinant APE1, TAMRA/BHQ-2 abasic DNA cleavage fluorescence;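 also: plate controls were vehicle for no effect and reference inhibitor for full effect; nearly all actives have a fitted effect of over 55% in size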
Target sequence (P27695 whole entry, looked up): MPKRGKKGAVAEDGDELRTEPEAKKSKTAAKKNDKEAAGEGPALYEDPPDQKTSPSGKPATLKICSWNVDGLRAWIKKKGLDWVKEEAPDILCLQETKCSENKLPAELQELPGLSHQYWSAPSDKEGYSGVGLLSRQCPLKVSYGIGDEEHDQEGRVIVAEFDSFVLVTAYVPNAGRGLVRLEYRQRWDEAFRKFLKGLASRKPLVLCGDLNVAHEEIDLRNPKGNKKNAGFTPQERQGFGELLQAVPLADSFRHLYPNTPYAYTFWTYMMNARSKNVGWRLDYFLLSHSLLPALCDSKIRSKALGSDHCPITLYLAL
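Readout is kinetic fluorescence (ex 525, em 598 nm) from cleavage of 50 nM TAMRA/BHQ-2 THF abasic duplex by 0.75 nM APE1, compound added 15 min beforehand at RT.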
KDM4E inh: qHTS Assay for Inhibitors of Human Jumonji Domain Containing 2E (JMJD2E); 230,000 compounds, 1.6% hits; Potency, µM (top dose mostly 57.1 µM), for inactives: top-dose activity change, negative = inhibition, most hits filed as inhibitors; Lysine-specific demethylase 4E (Homo sapiens), B2RXH2; AID 2147, 2009; JMJD2E catalytic domain, FDH-coupled NADH fluorescence (FDH is formaldehyde dehydrogenase);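 also: 0% = wells with enzyme and -100% = buffer wells without enzyme; nearly all actives have a fitted effect of over 50% in size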
L3MBTL1 block: qHTS Assay for the Inhibitors of L3MBTL1 | Lethal(3)malignant brain tumor-like protein 1 (Homo sapiens), Q9Y468 | AlphaScreen L3MBTL1–H3K9me1 peptide binding | Potency, µM (doses to about 57.1 µM), without a hit: top-dose activity, negative = inhibition, hits mostly inhibitors | 230,000 compounds, 0.66% hits | AID 485360, 2010; also: nearly all actives have a fitted effect of over 60% in size
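L3MBTL1 50 nM + b-AHA-H3(1-15)K9me1 75 nM, 30 min RT; compound added, 30 min RT; streptavidin donor/Ni-chelate acceptor beads 10 ug/mL each final, 30 min RT dark; AlphaScreen read.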
* = called active by the depositor; i = inactive; ? = inconclusive; · = not tested or not shown; ! = not confirmed by another sample; [ ] = remark or other dose. This is one part of a sample in which hits are shown more often than they occur. Unless noted, calls follow the shape of the dose curve; as a rule, active = well fitted curve in the direction sought with a large enough effect; inconclusive = small, poorly fitted or top-dose-only effect, or another doubt; inactive = no such curve, though single readings can be large; an effect the other way counts as inactive or inconclusive. Unless noted, % is scaled to controls: 0 for no effect and ±100 for the full control effect; potency is read from the fitted curve at half-maximal effect.

SMILES	RECQ1 inh	RGS12 GoLoco inh	BLM helicase inh	APE1 inh	KDM4E inh	L3MBTL1 block
CCN(CC)c1ccc(/C=N/NC(=O)OC)c(O)c1	-12%	-11%	-3%	1%	13µM*	·
Cc1cc(/C=N/NC(=O)C(O)(c2ccccc2)c2ccccc2)c(C)n1-c1cccc(C(=O)O)c1	-4%	86%	10µM*	4%	?	?
O=C(Nc1ccc2nc(-c3cccs3)[nH]c2c1)c1cccs1	i	-11%	5%	18%	0%	·
C[N+]1(CCOc2ccc([N+](=O)[O-])cc2)CCOCC1	-7%	18µM*	2%	3%	-21%	50%
Nn1c(SCc2c(F)cccc2F)nnc1-c1ccccn1	-1%	6%	-4%	-2%	-10%	20µM*
C[C@@H](O)[C@H]1C(=O)N2C(C(=O)O)=C(SCCN=CN)C[C@H]12	·	·	·	0%[21 µM]	·	·
COc1ccc(-c2[nH]ncc2CN2CCCN(c3ccccc3)CC2)c(F)c1	i	12%	-1%	7%	-3%	?
CC(C)(C)OC(=O)C[C@H]1C/C=C\C[C@H](CC(=O)N[C@H](CO)Cc2ccccc2)C(=O)N[C@H](C(C)(C)C)COC1=O	·	·	·	-6%	·	-4%
COc1cccc2c1C(=O)c1c(O)c3c(c(O)c1C2=O)C[C@@](O)(C(=O)CO)C[C@@H]3O[C@@H]1C[C@H](N)[C@H](O)[C@H](C)O1	16µM*	11µM*	25µM*	14µM*	22µM*	·
Cc1ccc(/C=C/C(=O)c2ccccc(=O)c2O)c(C)c1	-10%	3%	-13%	-2%	28µM*	-6%
CCN(CC)S(=O)(=O)c1ccc(N/N=C/c2cc(OC)ccc2O)nc1	i	35%	1%	-1%	13µM*	-4%
Cc1cccc(NC(=S)NNC(=O)c2nn(C)cc2Cl)c1	-1%	7%	-2%	0%	32µM*	-7%
CC1=C(C(=O)OC(C)C)C(c2ccc(Cl)cc2)n2c(s/c(=C\c3ccc(OCC(=O)O)cc3)c2=O)=N1 (stereo not drawn)	·	·	-22%	6.7µM*	·	-7%
Cc1cc([N+](=O)[O-])nn1CC(=O)NCCCN1CCOCC1	·	·	-3%	14%	·	·
CC1CCN(c2ccc(NC(=O)Cc3ccccc3)cc2)CC1	i	-10%	-3%	9%	-8%	1%
COc1ccc(-c2coc3cc(O)ccc3c2=O)cc1	0%	4%	0%	-4%	?	·
N=C1/C(=C\c2ccc(-c3cc(Cl)cc(Cl)c3)o2)C(=O)N=C2SC=C(c3ccccc3)N12	-4%	29%	0%	2%	6%	-9%
CC(=O)N1c2ccccc2C2(O)N=C(C)SC12 (stereo not drawn)	1%	7.9µM*	-3%	-2%	-14%	-6%
COCCNC(=O)/C(C#N)=C/c1cccc(/C=C(\C#N)C(=O)NCCOC)c1	-3%	-4%	-9%	-5%	-3%	-1%
Nc1ccc(C(=O)O)c(O)c1 (tested in a mixture with another compound)	-3%	28µM*	-4%	0%	·	·
CCc1ccc(S(=O)(=O)/N=C2\C=C(Nc3ccc(C(=O)O)cc3)C(=O)c3ccccc32)cc1	·	·	25µM*	-15%	·	·
CC1(OC(=O)c2ccc(Cl)nc2)C(=O)C=C2C=C3CCCN3C=C2C1=O (stereo not drawn)	?	-8%[14.2 µM]	-10%[12.4 µM]	?	5.6µM*	·
CCn1c(/C=C/N(C)c2ccccc2)[n+](CC)c2ccc(Cl)cc21	10%	1µM*	6%	10%	-23%	8%
Cc1onc(-c2ccccc2)c1C(=O)NC(=S)NNC(=O)c1ccccc1O	i	4%	0%	2%	18µM*	?
CC(=O)c1cccc(NC(=O)Cn2c(SCC(=O)Nc3ccc(F)cc3)nc3ccccc32)c1	·	·	-13%	·	·	·
SMILES	RECQ1 inh	RGS12 GoLoco inh	BLM helicase inh	APE1 inh	KDM4E inh	L3MBTL1 block
COC(=O)Cn1c2[n+](c3ccccc31)CC(O)CS2 (stereo not drawn)	0%	3%	1%	5%	6%	-4%
CCN(CC)c1ccc(NC(=O)COC(=O)c2cccs2)cc1	i	2µM*	-15%	?	0%	·
CC(C)=CCn1cnc2c1C(NOCc1ccccc1)=NCN2	13%	5%	5%	14%	-2%	·
CN(O)/C=c1/ccc2c(n1)C(=O)C=CC=2	-1%	-4%	1%	10%	48%	20µM*
CCCCCCN(C(=O)CCCCCN1C(=O)NC(c2ccc(-c3ccccc3)cc2)C(C(=O)OCc2ccccc2)=C1C)C(C)C(=O)NCCCC (stereo not drawn)	-3%	7%	-6%	-7%	35µM*!	-11%
CC1CCC2C(=O)N3C(CCC(C)[C@H]3c3ccccc3Br)C(=O)N2C1c1ccccc1Br (stereo partly drawn)	-2%[11.5 µM]	·	3%[12.4 µM]	-3%[12.4 µM]	·	·
O=C(COC(=O)Cc1cccc(C(F)(F)F)c1)NC(=O)NC1CCCC1	·	·	·	-10%	·	4%
c1cncc(CNc2cc(-c3ccoc3)ncn2)c1	-3%	13µM*	-11%	19%	·	·
Cn1c2ccccc2c2cc([N+](=O)[O-])ccc21	-3%	11%	0%	17%	4%	3%
CC(C)(c1ccccc1)c1ccc(OCC(O)CNC2CCN(Cc3ccccc3)CC2)cc1 (stereo not drawn)	-7%	-12%	-2%	-5%	10µM*	-20%
CC(C(Sc1ccccc1N)c1ccccc1)[N+](=O)[O-] (stereo not drawn)	i	3%	0%	-1%	11µM*	·
CC1(C)OC[C@@H]2O[C@@]3(C(=O)O)OC(C)(C)O[C@@H]3[C@@H]2O1	·	·	4%	·	·	·
Cc1cccc(N(CC(O)Cn2c3ccccc3c3ccccc32)S(=O)(=O)c2ccc(F)cc2)c1 (stereo not drawn)	·	·	-11%	·	·	·
CSc1nc2sc3c(c2c(=O)n1-c1ccccc1)CCC(C(C)(C)C)C3 (stereo not drawn)	·	·	-3%	·	·	·
COCCn1c(C)cc(C2=NNC(=Nc3ccccc3F)SC2)c1C	-19%	16%	-7%	3%	25µM*	·
Cc1ccc(C)c(Cn2c(-c3cccs3)nc3ccccc32)c1	·	·	-10%	·	·	·
